Test results reported in article PMC12136788.
Whole data set: some 5,800 sequences, median “enrichment r” near 0.68, cut for the highest 2% near 11. Not all results are given here.

T1: UNK ZnF1-6 (called full-length) (human, UniProt Q9C0B0 30-357)
T1 sequence: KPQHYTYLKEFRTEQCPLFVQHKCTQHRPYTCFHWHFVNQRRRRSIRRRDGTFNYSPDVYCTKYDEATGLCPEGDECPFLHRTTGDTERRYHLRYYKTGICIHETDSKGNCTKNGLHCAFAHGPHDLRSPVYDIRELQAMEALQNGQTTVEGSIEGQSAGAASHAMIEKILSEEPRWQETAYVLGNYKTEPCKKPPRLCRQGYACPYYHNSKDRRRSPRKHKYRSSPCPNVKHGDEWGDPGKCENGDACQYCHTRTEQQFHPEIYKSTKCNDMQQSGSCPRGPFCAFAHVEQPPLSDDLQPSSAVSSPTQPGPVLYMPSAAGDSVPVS

B1: chr2:121605696:121605828:-|CDS|ENSG00000074054|unk|FALSE|unique (ssRNA)
RNA: GGGAGUUCUACAGUCCGACGAUCGAUAGACUAUUUCUCAGACAAACAGAAGUCUGCUGACCUUGAGCAUGACCAGACCAUGUUAGAUAAACUUGUGGAUGGACUUGCUACCUCUUGGGUGAACUCUAGCAAUUACAAGGUAAGCAACAGAGGAUUGAGCAUCA
B2: chr17:64498535:64498649:-|3pUTR|ENSG00000108654|unk|FALSE|unique (ssRNA)
RNA: GGGAGUUCUACAGUCCGACGAUCUUAAACUGAGGCUUUAAUUGAUGUUAAUGCCUUAUGUCAAAUGUAAAGUUAGAAUUUGCUAGGGCUGGGAUAGGGAGUGAUAUUUCUAGGACUUAGACAUUGAAAACUAAUUCAGCCUGUCAACAGAGGAUUGAGCAUCA
B3: ENSG00000124766:be:win_2101|3pUTR|ENSG00000124766|bound_else_gene|NA|bound_elsewhere_windowed (ssRNA)
RNA: GGGAGUUCUACAGUCCGACGAUCUGCCCCCUCUGCAGCCGGAGGAGGAGAUGUUGAGGGGAGGAGGCCAGCCAGUGUGACCGGCGCUAGGAAAUGACCCGAGAACCCCGUUGGAAGCGCAGCAGCGGGAGCUAGGGGCGGGGGCAACAGAGGAUUGAGCAUCA
B4: chr4:75812186:75812332:+|CDS|ENSG00000138768|unk|total|mutant (ssRNA)
RNA: GGGAGUUCUACAGUCCGACGAUCAGAGCAGCUGGAUUCAUCUAACCGUACCAUUGCCAUUUUACAAACUGAGAAAGACAAACCCGAGUUGGAAAUUACAGAUUCUAAAAAAGAACAAGAUGAUCUCUUGGUGCUCUUGGCCGACAACAGAGGAUUGAGCAUCA
B5: ENSG00000198589:be:win_7451|CDS|ENSG00000198589|bound_else_gene|NA|bound_elsewhere_windowed (ssRNA)
RNA: GGGAGUUCUACAGUCCGACGAUCUGAGUCCAUUGAUGUUCACAGACAAAGCCCAGCAGGAUGUUAUCAUGGUCCUCAAGUUUCCCUCCAACUCCCCUGUUACUCACGUGGCAGCCAACACCCAGCCUGGUUUGGCAACUCCCGCAACAGAGGAUUGAGCAUCA
B6: chr4:75597091:75597192:-|CDS|ENSG00000138769|unk|total|mutant (ssRNA)
RNA: GGGAGUUCUACAGUCCGACGAUCUAUAAACUAUUUAAAAUAAAAGGCUCAAAAAUUGAUGGAGAAAAAGCUGAAAAAGGCAACCGAGCUUCAAAUGCCAGCUGUCUCCAUGACAGCCGGACAAGCCACAACAAAACCGUGCCUCAACAGAGGAUUGAGCAUCA
B7: chr17:82078764:82078865:-|3pUTR|ENSG00000169710|msi1_unk|FALSE|overlapping (ssRNA)
RNA: GGGAGUUCUACAGUCCGACGAUCCCGUGGGGUCUGCGCUUGGUCUUUCUGUGCUUGGAUUUGCAUAUUUAUUGCAUUGCUGGUAGAGACCCCCAGGCCUGUCCACCCUGCCAAGACUCCUCAGGCAGCGUGUGGGUCCCGCACCAACAGAGGAUUGAGCAUCA
B8: ENSG00000136451:be:win_1451|CDS_3pUTR|ENSG00000136451|bound_else_gene|NA|bound_elsewhere_windowed (ssRNA)
RNA: GGGAGUUCUACAGUCCGACGAUCCUCCAAUGAAUCUACCCACACCUAUGACAUUAGCCGCCCCUCUCAAUAUAGCAAUGAGACCUGUAGAGAGCAUGCCUUUCUUGCCCCAAGCUUUGCCUACAUCACCGCCUUGGUAAACAGCAACAGAGGAUUGAGCAUCA
B9: chr5:173316791:173316892:-|3pUTR|ENSG00000113739|msi1|FALSE|unique (ssRNA)
RNA: GGGAGUUCUACAGUCCGACGAUCGGAAACCUUAUACCCAGAGGAAAAUACACACCUGGGGAGUACAUUUGACAAAUUUCCCUUAGGAUUUCGUUAUCUCACCUUGACCCUCAGCCAAGAUUGGUAAAGCUGCGUCCUGGCGAUCAACAGAGGAUUGAGCAUCA
B10: ENSG00000064393:stop:overlap|stop_codon|ENSG00000064393|stop_codon|NA|stop_codon (ssRNA)
RNA: GGGAGUUCUACAGUCCGACGAUCUCUCCCUGGAGAGUGGUUUUCCUGCUUUUCUGCUGCUAGAAAUGUUGCUGUAUGGGAGCUAGUACAAUAGAAAGUGCCCAGUGACUGCAGGCGACCCUUACCGAGGAUUUUAUUCAAGUACAACAGAGGAUUGAGCAUCA
B11: ENSG00000198589:be:win_4201|CDS|ENSG00000198589|bound_else_gene|NA|bound_elsewhere_windowed (ssRNA)
RNA: GGGAGUUCUACAGUCCGACGAUCGAAGCCUCUGUGACAUUUUUGCAGAGGCUAAUUAGCCUUGUGGAUGUGCUUAUAUUUGCAAGUUCUCUUGGCUUUACUGAAAUUGAAGCUGAAAAAAGUAUGUCAUCUGGAGGAAUUUUGCAACAGAGGAUUGAGCAUCA
B12: chr9:37126384:37126485:+|CDS|ENSG00000147905|unk|total|mutant (ssRNA)
RNA: GGGAGUUCUACAGUCCGACGAUCUAUCGAGAUGAGUCAUCCCGUGAACUGAGUGUUGACCGUGAGGUGGAAUUUCAACUCUACCGCCAAAUUCAUUAUGCCCAAGAUCUUGAUGAUGUCAUCAGGGAGGAAGAGCAUGAAGAACAACAGAGGAUUGAGCAUCA
B13: chr15:52550718:52550819:-|3pUTR|ENSG00000128989|msi1|total|mutant (ssRNA)
RNA: GGGAGUUCUACAGUCCGACGAUCUUUAUAUAAACUUUUUAAAUGCCGAAACUUUUUACUUCCACACUCAGUUUUGGAGACCCCCGAAUAAAAGGCUUCAAUACUCUGCAUUCCAUGCCCUCUGCCACCUGCUUUUUUUUCCCCCAACAGAGGAUUGAGCAUCA
B14: ENSG00000066084:stop:overlap|stop_codon|ENSG00000066084|stop_codon|NA|stop_codon (ssRNA)
RNA: GGGAGUUCUACAGUCCGACGAUCACUGGCAGCCACACAUCUCACCUGCUGGGACAGAACCGGCAUACAUUGAGGGGAAACAAUAGUAAAUGUCUUAGACUUUAAGAAGGAUGCUGGGCUGUGGCACGGCAUGUUUGCGAAUGUCAACAGAGGAUUGAGCAUCA

Biological target: T1, UNK ZnF1-6 (called full-length)
Assay: nsRBNS (natural sequence RNA bind-n-seq); RBNS binding buffer (assumed for nsRBNS): 25 mM Tris pH 7.5, 150 mM KCl, 3 mM MgCl2, 0.01% Triton X-100, 500 ug/ml BSA, 20 U/ml SUPERase-In, 4 C; UNK is unkempt and MSI1 is Musashi-1; names of the RNAs are library labels; protein concentration not given here; high values mean tight binding

Row | Binder | binding signal
1 | B1 | 0.726 enrichment R
2 | B2 | 0.878 enrichment R
3 | B3 | 1.41 enrichment R
4 | B4 | 0.434 enrichment R
5 | B5 | 0.743 enrichment R
6 | B6 | 0.872 enrichment R
7 | B7 | 0.749 enrichment R
8 | B8 | 1.48 enrichment R
9 | B9 | 0.601 enrichment R
10 | B10 | 0.569 enrichment R
11 | B11 | 0.355 enrichment R
12 | B12 | 0.413 enrichment R
13 | B13 | 1.03 enrichment R
14 | B14 | 1.59 enrichment R
